Measured values from PubChem BioAssay AID652057 (Broad Institute, 2013).
About 1,000 (71%) of roughly 1,400 compounds were called active. No rule for the calls is given here. The set was probably picked from earlier hits. A selection follows. Entries with a potency or affinity are not part of this list.

Experiment: inhibitors of HIV Env-driven cell fusion, dose response, cherry-pick (AID 652057)
Conditions: HeLa-JRFL Env/CEM21 cell fusion, luciferase; series mostly up to 35 µM

Activity change, negative = inhibition, inactive:
CNC[C@H]1Oc2c(NC(=O)Nc3cccc4ccccc34)cccc2C(=O)N([C@H](C)CO)C[C@H]1C, Cc1sc2ncnc(N3CCN(S(=O)(=O)c4ccc(Br)cc4)CC3)c2c1C, COc1cc(-c2cc(OC)c(O)c(OC)c2)cc(OC)c1O, O=C(Nc1ccc(F)cc1)Nc1ccc2c(c1)[C@@H]1C[C@H](CC(=O)N3CCCCC3)O[C@H](CO)[C@@H]1O2, COC(=O)C[C@H]1C=C[C@H](NC(=O)c2ccccn2)[C@@H](CO)O1, O=C(C[C@@H]1C=C[C@@H](NC(=O)c2ccccc2)[C@H](CO)O1)NCc1ccc(Oc2ccccc2)cc1, COc1ccc(CCCC(=O)NCCc2ccccc2)c(C)c1, COCc1[nH]nc2c1C(c1ccc(F)cc1)N(Cc1ccccc1)C2=O (stereo not drawn), COc1ccccc1-c1c(-c2ccc(O)cc2O)n[nH]c1C(F)(F)F, CCCCn1c(CN(C)Cc2ccccc2)nc2c1c(=O)n(C)c(=O)n2C, CNc1nc2c(c(=O)n(C)c(=O)n2C)n1Cc1ccccc1, C=CCNc1nc2c(c(=O)n(C)c(=O)n2C)n1CCCCCC, CC(C)NC(=O)N(C)C[C@@H]1Oc2ccc(NC(=O)C3CC3)cc2CC(=O)N([C@H](C)CO)C[C@H]1C, CC(C)NC(=O)N(C)C[C@@H]1Oc2ccc(NC(=O)C3CC3)cc2CC(=O)N([C@@H](C)CO)C[C@@H]1C, Cc1cc(Oc2ccc(C#N)cc2)nc(NCc2ccccc2)n1, c1ccc(CSc2nnc([C@@H]3CCCN3)o2)cc1, COc1ccc(C(O)c2nc3ccccc3n2C)cc1OC (stereo not drawn), CCCCCn1c(C(C)NC(=O)CCC)nc2ccccc21 (stereo not drawn), COc1ccc(/C(C)=N/NC(=O)c2cccc(S(=O)(=O)N3CCCC3)c2)c(O)c1 -20.9% [at 8 µM], CCN1CCN(S(=O)(=O)c2ccc(Cl)c(C(=O)Nc3ccccc3N3CCCC3)c2)CC1, CCNc1ncnc2c1cnn2C1CCCO1 (stereo not drawn), CCOc1ccccc1CNc1ncnc2ccc(-c3c(C)noc3C)cc12, Nc1ccc(O)cc1C(=O)OCC(=O)c1ccc(C2CCCCC2)cc1, Cc1nc2ccccc2n1CC(=O)NCc1ccccc1, CC(C)CN(C(=O)c1ccc(S(=O)(=O)N2CCCCC2)cc1)C1CCS(=O)(=O)C1 (stereo not drawn), CCCCCCCCCCOC(=O)Cn1c(COc2ccccc2OC)[n+](C)c2ccccc21, CNC[C@@H]1Oc2c(N)cccc2C(=O)N([C@@H](C)CO)C[C@@H]1C, Cc1ccc(-n2ncc3c(N4CCN(c5ccccc5)CC4)ncnc32)c(C)c1, Cc1ccc2c(c1)c1c3n2CCN(CC(N)=O)C3CCC1 (stereo not drawn), O=C(Nc1ccncc1)c1ccc(Cl)c(S(=O)(=O)N2CCc3ccccc32)c1, CC(OC(=O)c1ccc(NC(=O)CC#N)cc1)C(=O)NCCC1=CCCCC1 (stereo not drawn), CC(=O)c1c(C)[nH]c(C(=O)OCCCCN2C(=O)c3ccccc3C2=O)c1C, CC(=O)c1c(C)[nH]c(C(=O)OCC(=O)Nc2c(C)cccc2C)c1C, COc1ccc(S(=O)(=O)N2CCCCC2)cc1NC(=O)CN(Cc1ccco1)Cc1ccco1, COc1ccc(S(=O)(=O)N2CCCCC2)cc1NC(=O)CCCOc1ccc(C)cc1, COc1ccccc1C(=O)Nc1ccc2c(c1)OC[C@H](C)N(C(C)=O)C[C@H](C)[C@H](OC)CN(C)C2=O, COc1ccc(NC(=O)C(=O)NCC2CCCN2S(=O)(=O)c2cccs2)cc1 (stereo not drawn), CNC[C@@H]1Oc2ccc(NS(C)(=O)=O)cc2CC(=O)N([C@H](C)CO)C[C@H]1C, O=C(C[C@@H]1C[C@@H]2c3cc(NC(=O)C4CCOCC4)ccc3O[C@@H]2[C@H](CO)O1)NCc1ccccc1F, O=C(C[C@@H]1C[C@@H]2c3cc(NC(=O)C4CCOCC4)ccc3O[C@@H]2[C@H](CO)O1)NCCc1ccccc1, O=C(NCc1ccccc1)c1ccc(C(=O)NCc2ccccc2)cc1, O=C(CCNC(=O)c1ccc(Br)cc1)NNC(=O)COc1ccccc1F, CN(C)C(=O)C[C@H]1C[C@@H]2c3cc(NC(=O)NC4CCCCC4)ccc3O[C@@H]2[C@H](CO)O1, Cc1ccccc1-n1c(=O)c2ccccc2n2cnnc12, Cc1nc2ccc(NC(=O)c3cc(S(=O)(=O)N(C)c4ccccc4)ccc3Cl)cc2s1, Cc1ccc(NS(=O)(=O)c2cc(C(=O)N(C)C3CCN(C)CC3)ccc2Cl)cc1Cl, Cc1ccc(-n2nc3c(c2NC(=O)c2ccco2)CS(=O)C3)cc1 (stereo not drawn), O=C(CC1C(=O)NCCN1Cc1cccc(F)c1)NC1CCCCC1 (stereo not drawn), CCN(CCn1cccn1)C(=O)CC1C(=O)NCCN1CCc1ccccc1 (stereo not drawn), O=C(O)C[C@@H]1C=C[C@H](NC(=O)Nc2ccccc2)[C@H](CO)O1, COc1ccccc1S(=O)(=O)N[C@H]1CC[C@@H](CC(=O)N2CCN(C)CC2)O[C@H]1CO, O=C(O)C[C@@H]1C=C[C@@H](NC(=O)Nc2ccccc2)[C@H](CO)O1, COc1ccccc1S(=O)(=O)N[C@H]1CC[C@H](CC(=O)N2CCN(C)CC2)O[C@H]1CO, Nc1ccn([C@@H]2O[C@H](C(=O)NCc3ccc4c(c3)OCO4)[C@@H](O)[C@H]2O)c(=O)n1, Cc1ccc(S(=O)(=O)N[C@@H]2CC[C@H](CCNC(=O)c3ccccc3F)O[C@H]2CO)cc1, CCN(C1CCCCC1)S(=O)(=O)c1ccc(S(=O)(=O)NCc2ccncc2)cc1, CO[C@@H]1CN(C)C(=O)c2ccc(NS(C)(=O)=O)cc2OC[C@@H](C)N(C(=O)C2CCCCC2)C[C@H]1C, CO[C@H]1CN(C)C(=O)c2ccc(NC(=O)Nc3cccc(F)c3)cc2OC[C@@H](C)N(C(C)=O)C[C@H]1C, CO[C@H]1CN(C)C(=O)c2cc(NC(=O)C3CCOCC3)ccc2OC[C@H](C)N(Cc2nccs2)C[C@H]1C, CO[C@H]1CN(C)C(=O)c2ccc(NC(=O)Nc3cccc(F)c3)cc2OC[C@H](C)NC[C@H]1C, CCCC(=O)Nc1ccc2c(c1)OC[C@H](C)N(C(=O)CN(C)C)C[C@@H](C)[C@H](OC)CN(C)C2=O, CO[C@@H]1CN(C)C(=O)c2ccc(NC(C)=O)cc2OC[C@@H](C)N(Cc2cncnc2)C[C@@H]1C, CCCC(=O)Nc1ccc2c(c1)OC[C@@H](C)N(C(=O)CN(C)C)C[C@H](C)[C@@H](OC)CN(C)C2=O, CO[C@H]1CN(C)C(=O)c2ccc(NC(=O)C3CC3)cc2OC[C@@H](C)N(C(C)=O)C[C@@H]1C, CCCC(=O)Nc1ccc2c(c1)OC[C@H](C)N(Cc1ccncc1)C[C@H](C)[C@H](OC)CN(C)C2=O, CCC(=O)Nc1ccc2c(c1)C(=O)N(C)C[C@@H](OC)[C@H](C)CN(C(=O)CC)[C@@H](C)CO2, N#Cc1ccc(CSc2nnc(COc3ccccc3)n2-c2ccccc2)cc1, Cc1ccc(S(=O)(=O)N(C)C[C@H]2Oc3ccc(NC(=O)Nc4cccc5ccccc45)cc3C(=O)N([C@H](C)CO)C[C@@H]2C)cc1
